Here are results for 17 compounds from ChEMBL document CHEMBL1961873, “Compounds: GSK PKIS; Assays: Nanosyn kinase panel” (2012).

For experiment [1], the target named is Ribosomal protein S6 kinase alpha-6 (Homo sapiens) (UniProt Q9UK32). The conditions noted are these: at 1 µM.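 Note: each value is a mean inhibition of RSK4 from a GSK PKIS panel screen.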
In experiment [2] the target is T1, Serine/threonine-protein kinase Sgk1 (Homo sapiens) (UniProt O00141).
T1 sequence (whole entry): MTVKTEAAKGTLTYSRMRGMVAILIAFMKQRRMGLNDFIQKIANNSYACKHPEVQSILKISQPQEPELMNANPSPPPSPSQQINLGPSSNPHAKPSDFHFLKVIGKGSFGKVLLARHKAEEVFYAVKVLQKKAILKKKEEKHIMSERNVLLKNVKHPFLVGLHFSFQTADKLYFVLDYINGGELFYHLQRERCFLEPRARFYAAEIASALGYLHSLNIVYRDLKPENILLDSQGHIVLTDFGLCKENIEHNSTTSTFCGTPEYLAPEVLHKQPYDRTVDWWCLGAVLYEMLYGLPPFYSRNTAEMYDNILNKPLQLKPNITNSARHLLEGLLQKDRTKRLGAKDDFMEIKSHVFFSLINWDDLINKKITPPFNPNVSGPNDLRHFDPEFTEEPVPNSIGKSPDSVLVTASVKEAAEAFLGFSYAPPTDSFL
Particulars: at 0.1 µM.

For experiment [3], the target named is T1, Serine/threonine-protein kinase Sgk1 (Homo sapiens). Particulars: at 1 µM.
The target of experiment [4] is T2, Serine/threonine-protein kinase Sgk2 (Homo sapiens) (UniProt Q9HBY8).
T2 sequence (whole entry): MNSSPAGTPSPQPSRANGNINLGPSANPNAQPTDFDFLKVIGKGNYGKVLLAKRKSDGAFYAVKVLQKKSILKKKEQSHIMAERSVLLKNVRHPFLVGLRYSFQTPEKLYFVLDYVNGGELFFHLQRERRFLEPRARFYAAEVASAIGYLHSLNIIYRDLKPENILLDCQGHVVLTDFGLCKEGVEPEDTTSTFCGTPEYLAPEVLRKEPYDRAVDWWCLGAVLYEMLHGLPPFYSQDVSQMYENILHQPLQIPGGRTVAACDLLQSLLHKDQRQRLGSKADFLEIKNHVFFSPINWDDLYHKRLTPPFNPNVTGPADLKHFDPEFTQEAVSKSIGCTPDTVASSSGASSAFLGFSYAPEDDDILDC
The conditions noted are these: at 0.1 µM.

Experiment [5] deals with T2, Serine/threonine-protein kinase Sgk2 (Homo sapiens). The conditions noted are these: at 1 µM.
For experiment [6], the target named is T3, Serine/threonine-protein kinase Sgk3 (Homo sapiens) (UniProt Q96BR1).
T3 sequence (whole entry): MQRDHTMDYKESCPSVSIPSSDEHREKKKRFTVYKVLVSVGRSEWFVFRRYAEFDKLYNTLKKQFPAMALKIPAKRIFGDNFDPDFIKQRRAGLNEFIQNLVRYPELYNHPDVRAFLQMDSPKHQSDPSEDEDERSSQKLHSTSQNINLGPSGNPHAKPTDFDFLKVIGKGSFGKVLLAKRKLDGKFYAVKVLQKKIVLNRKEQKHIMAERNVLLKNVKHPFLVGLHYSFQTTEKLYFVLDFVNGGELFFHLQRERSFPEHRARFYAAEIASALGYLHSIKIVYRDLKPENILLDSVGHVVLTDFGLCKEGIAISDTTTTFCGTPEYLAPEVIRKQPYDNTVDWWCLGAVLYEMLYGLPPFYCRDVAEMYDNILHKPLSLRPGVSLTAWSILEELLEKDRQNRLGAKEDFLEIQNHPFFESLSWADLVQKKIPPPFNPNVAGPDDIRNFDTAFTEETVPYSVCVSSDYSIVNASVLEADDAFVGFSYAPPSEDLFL
The conditions noted are these: at 0.1 µM.

Experiment [7] addresses T3, Serine/threonine-protein kinase Sgk3 (Homo sapiens). The conditions noted are these: at 1 µM.
Experiment [8] deals with 5'-AMP-activated protein kinase catalytic subunit alpha-1 (Homo sapiens) (UniProt Q13131). Particulars: at 0.1 µM.
Experiment [9] shares this target. Particulars: at 1 µM.
The target in experiment [10] is 5'-AMP-activated protein kinase catalytic subunit alpha-2 (Homo sapiens) (UniProt P54646). The conditions noted are these: at 0.1 µM.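 Note: mean inhibition measured on the AMPK complex of alpha2, beta1 and gamma1 subunits.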

In general, inhibition refers to the drop in the measured response relative to a control, in per cent.

Sequence of Ribosomal protein S6 kinase alpha-6 (Homo sapiens) (Q9UK32 whole entry): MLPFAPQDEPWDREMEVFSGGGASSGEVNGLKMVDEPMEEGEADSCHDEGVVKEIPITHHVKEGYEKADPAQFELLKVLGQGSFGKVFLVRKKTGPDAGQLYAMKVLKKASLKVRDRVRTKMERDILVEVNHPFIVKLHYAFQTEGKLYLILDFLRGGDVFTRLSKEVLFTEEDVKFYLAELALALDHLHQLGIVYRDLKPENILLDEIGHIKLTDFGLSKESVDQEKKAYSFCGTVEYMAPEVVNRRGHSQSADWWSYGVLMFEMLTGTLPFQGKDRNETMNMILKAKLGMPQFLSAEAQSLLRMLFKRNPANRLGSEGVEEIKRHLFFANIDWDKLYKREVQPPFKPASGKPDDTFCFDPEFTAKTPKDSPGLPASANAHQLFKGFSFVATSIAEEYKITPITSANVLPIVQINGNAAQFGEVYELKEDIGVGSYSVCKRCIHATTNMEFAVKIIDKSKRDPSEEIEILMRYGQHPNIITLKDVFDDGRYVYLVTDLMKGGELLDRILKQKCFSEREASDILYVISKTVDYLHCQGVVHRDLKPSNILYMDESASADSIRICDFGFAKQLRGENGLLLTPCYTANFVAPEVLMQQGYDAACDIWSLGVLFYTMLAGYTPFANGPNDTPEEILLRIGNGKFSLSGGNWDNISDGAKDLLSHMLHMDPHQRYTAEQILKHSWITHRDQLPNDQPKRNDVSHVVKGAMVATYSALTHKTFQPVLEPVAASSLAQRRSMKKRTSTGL
Sequence of 5'-AMP-activated protein kinase catalytic subunit alpha-1 (Homo sapiens) (Q13131 whole entry, looked up): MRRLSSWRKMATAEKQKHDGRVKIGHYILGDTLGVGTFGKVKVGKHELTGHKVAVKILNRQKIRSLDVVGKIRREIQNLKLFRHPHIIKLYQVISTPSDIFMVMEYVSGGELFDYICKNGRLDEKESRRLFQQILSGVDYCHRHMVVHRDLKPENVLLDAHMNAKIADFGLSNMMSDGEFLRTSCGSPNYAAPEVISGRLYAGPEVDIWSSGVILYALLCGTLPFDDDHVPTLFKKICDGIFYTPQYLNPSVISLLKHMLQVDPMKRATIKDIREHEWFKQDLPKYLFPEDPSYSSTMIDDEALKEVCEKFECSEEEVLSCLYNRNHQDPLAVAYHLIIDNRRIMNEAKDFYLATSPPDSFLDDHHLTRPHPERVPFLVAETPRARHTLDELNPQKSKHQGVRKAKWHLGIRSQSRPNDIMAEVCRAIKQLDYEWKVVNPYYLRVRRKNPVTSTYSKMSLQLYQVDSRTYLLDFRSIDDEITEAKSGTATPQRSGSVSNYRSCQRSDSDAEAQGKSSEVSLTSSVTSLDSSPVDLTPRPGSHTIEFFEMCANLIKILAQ
Sequence of 5'-AMP-activated protein kinase catalytic subunit alpha-2 (Homo sapiens) (P54646 whole entry, looked up): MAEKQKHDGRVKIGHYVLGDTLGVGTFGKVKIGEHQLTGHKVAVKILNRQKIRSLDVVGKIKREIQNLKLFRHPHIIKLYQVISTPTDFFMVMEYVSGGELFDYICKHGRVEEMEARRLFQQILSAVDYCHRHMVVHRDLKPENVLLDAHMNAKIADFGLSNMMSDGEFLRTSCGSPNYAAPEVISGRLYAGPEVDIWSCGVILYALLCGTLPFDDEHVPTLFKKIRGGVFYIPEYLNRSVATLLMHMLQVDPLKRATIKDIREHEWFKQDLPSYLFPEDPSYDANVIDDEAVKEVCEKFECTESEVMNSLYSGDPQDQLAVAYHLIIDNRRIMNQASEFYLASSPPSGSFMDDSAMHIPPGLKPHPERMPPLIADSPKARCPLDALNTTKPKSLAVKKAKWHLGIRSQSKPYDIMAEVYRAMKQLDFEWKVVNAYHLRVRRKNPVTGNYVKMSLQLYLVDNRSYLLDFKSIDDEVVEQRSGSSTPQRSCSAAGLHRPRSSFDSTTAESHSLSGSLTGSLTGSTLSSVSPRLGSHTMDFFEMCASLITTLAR

`CCn1c(-c2nonc2N)nc2ccccc21`: the inhibition was 10.4% in experiment [1]; 4.57% in experiment [2]; 5.48% in [3]; -0.51% in [4]; 9.28% in [5]; 2.3% in experiment [6]. The inhibition was determined as 23.6% in [7], 3.06% in [8], 1.63% in [9] and 0.31% in experiment [10].

As for `NS(=O)(=O)c1ccc(Nc2ncc(-c3ccccc3)o2)cc1`, the inhibition in [1] turned out to be 4.32%; in experiment [2] it was 2.77%; in [3], 13%; in experiment [4], 2.15%; in [5], 10.4%; in experiment [6] it was 1.86%. The inhibition stood at 2.86% in experiment [7], 4.14% in experiment [8], 11.5% in experiment [9] and 1.03% in experiment [10].

As for `COc1cccc(-n2ncc3c(N/N=C/c4ccc(F)cc4)ncnc32)c1`, the inhibition in experiment [1] came out at 1.84%; in experiment [2], 4.27%; in [3], 5.6%; in [4], 2.15%; in experiment [5], 0.76%; in [6], 4.84%. Further, the inhibition is 3.63% in [7], 3.38% in experiment [8], 5.57% in [9] and -0.09% in experiment [10].

Consider `COc1cc2c(cc1Nc1nc(Nc3ccsc3C(N)=O)c3cc[nH]c3n1)N(C(=O)CN(C)C)CCC2(C)C`, for which the inhibition in [1] came out at 49.6%; in [2], 3.7%; in experiment [3] it was 4.59%; in [4] it was 2.95%; in [5] it was 2.79%; in experiment [6], 2.75%. Further, the inhibition in [7] came to 4.25%; in [8], 6.5%; in experiment [9], 7.07%; in [10] it was 6.92%.

`CC(C)COC(=O)c1ccc2c(c1)/C(=C/Nc1ccc(S(N)(=O)=O)cc1)C(=O)N2`: the inhibition in experiment [1] was determined as 39.3%; in [2] it was 1.25%; in experiment [3], 19%; in experiment [4], 1.33%; in experiment [5], 1.89%; in [6], 1.37%. In addition, the inhibition in [7] was found to be 3.19%; in experiment [8], 23.4%; in [9] it was 72.3%; in experiment [10], 5.83%.

In the case of `CCc1nn2ncccc2c1-c1ccnc(NC2CC2)n1`, the inhibition in experiment [1] is 1.93%; in experiment [2] it was 2.68%; in [3], 3.56%; in [4], 0.28%; in experiment [5] it was -2.61%; in [6] it was 2.22%. The inhibition in [7] stood at 3.01%; in experiment [8], 1.09%; in [9], 4.1%; in [10] it was 2.14%.

As for `Nc1nc(-c2cccc(Cl)c2)c(-c2ccc3ncccc3n2)s1`, the inhibition turned out to be 2.73% in experiment [1]; 4.41% in experiment [2]; 5.86% in experiment [3]; 2.07% in experiment [4]; 3.59% in [5]; 4.35% in experiment [6]. Moreover, the inhibition in [7] stood at 6.98%; in experiment [8] it was 3.09%; in [9], 5.53%; in experiment [10], 3.05%.

As to `CCCN1CCC(c2ccc(Nc3nc(Nc4cc(F)ccc4C(N)=O)c4cc[nH]c4n3)c(OC)c2)CC1`, the inhibition in experiment [1] worked out at 63.4%; in [2], 3.17%; in experiment [3], 13.8%; in [4], 4.48%; in experiment [5], 5.14%; in [6], 3.22%. Also, the inhibition is 4.03% in experiment [7], 5.5% in [8], 26.9% in [9] and 3.42% in experiment [10].

Take `CCn1c(-c2nonc2N)nc2c(C#CC(C)(C)O)ncc(OC3CCNCC3)c21`: the inhibition in experiment [1] worked out at 5.51%; in experiment [2], 2.06%; in experiment [3] it was 4.36%; in [4] it was 5.71%; in experiment [5], 16.4%; in [6], 11.2%. Further, the inhibition in [7] is 53.4%; in experiment [8], 40.5%; in experiment [9], 82.6%; in experiment [10], 12.1%.

As for `CNC(=O)c1cccc(C#Cc2cncnc2Nc2ccc(OCc3cccc(F)c3)c(Cl)c2)c1`, the inhibition in experiment [1] is 0.05%; in experiment [2], 1.16%; in experiment [3], 0.62%; in experiment [4], -0.28%; in experiment [5], 0.71%; in experiment [6] it was 0.18%. Further, the inhibition in [7] is 1.41%; in experiment [8] it was 0.65%; in experiment [9], 2.17%; in [10], -3.97%.

`Cc1cccc2c1NC(=O)/C2=N\Nc1ccc(S(N)(=O)=O)cc1`: the inhibition in [1] amounted to 2.27%; in experiment [2], 0.42%; in experiment [3], 3.23%; in experiment [4], 2.93%; in [5] it was 3.69%; in experiment [6] it was 0.3%. Also, the inhibition was -0.24% in experiment [7], 2.8% in experiment [8], 4.3% in experiment [9] and 0.95% in [10].

In the case of `COc1ccc(-c2oc3ncnc(N)c3c2-c2ccc(NC(=O)Nc3cc(C(F)(F)F)ccc3F)cc2)cc1`, the inhibition in experiment [1] is 17.4%; in experiment [2], 3.83%; in [3], 8.65%; in [4] it was 4.57%; in experiment [5] it was 4.27%; in experiment [6], 3.71%. For the same compound, the inhibition turned out to be 4.09% in experiment [7], 4.2% in experiment [8], 8.8% in experiment [9] and 1.55% in experiment [10].

`COC(=O)Nc1nc2ccc(Oc3ccc(NC(=O)Nc4cccc(Cl)c4)cc3)cc2[nH]1`: the inhibition is -1.02% in [1]; 0.53% in experiment [2]; 0.15% in experiment [3]; 1.28% in [4]; -2.41% in experiment [5]; 0.38% in [6]. Moreover, the inhibition in experiment [7] worked out at 0.61%; in [8], 0.94%; in [9], 0.58%; in experiment [10] it was 1.29%.

For `COc1ccc2[nH]c3c4[nH]c5ccc(OC)cc5c4c4c(c3c2c1)C(=O)NC4=O`, the inhibition in experiment [1] was determined as 88%; in [2], 21.8%; in experiment [3], 63.8%; in experiment [4] it was 16.6%; in experiment [5] it was 59.4%; in experiment [6], 9.76%. The inhibition in experiment [7] was determined as 40.2%; in experiment [8] it was 37%; in experiment [9], 78%; in experiment [10], 17.9%.

On to `Fc1ccc(-c2cc(-c3c[nH]nc3-c3ccccn3)ccn2)cc1`, for which the inhibition in experiment [1] stood at 0.89%; in experiment [2] it was 3.85%; in [3], 5.98%; in experiment [4], 3.86%; in experiment [5], 0.65%; in [6], 5.08%. Moreover, the inhibition in [7] turned out to be 4.1%; in [8], 4.84%; in experiment [9], 4.83%; in [10], 2.6%.

In the case of `O=C(O[C@H]1CN[C@H](C#Cc2cc3ncnc(Nc4ccc(Cc5ccccc5)cc4)c3s2)C1)N1CCOCC1`, the inhibition came out at 1.25% in [1]; 1.05% in experiment [2]; 1.98% in experiment [3]; 0.65% in [4]; 7.04% in [5]; 2.7% in experiment [6]. Moreover, the inhibition in experiment [7] was 5.58%; in [8], 2.64%; in experiment [9], 1.94%; in experiment [10] it was -0.29%.

Consider `Fc1ccc(-c2nn3ncccc3c2-c2ccnc(Nc3ccc4c(c3)OCCO4)n2)cc1`, for which the inhibition in experiment [1] was found to be 5.49%; in experiment [2], 3.85%; in [3] it was 3.42%; in experiment [4] it was 0.17%; in [5], 0.65%; in experiment [6], 4.45%. Moreover, the inhibition in [7] is 0.8%; in experiment [8], 3%; in experiment [9], 1.48%; in experiment [10], 3.53%.
